# Giardia FBPA inh – blocks Giardia fructose-bisphosphate aldolase activity | A8B2U2 | purified Giardia FBPA | Potency, µM (titrated, usually from 59.6 µM), for inactives: at the top dose activity, negative = inhibition, usual class: inhibitors | actives 0.71% (n = 290,000); also: potency is read from the fitted curve at half-maximal effect; nearly all actives have a fitted effect of over 55% in size
# Target sequence (A8B2U2 whole entry, looked up): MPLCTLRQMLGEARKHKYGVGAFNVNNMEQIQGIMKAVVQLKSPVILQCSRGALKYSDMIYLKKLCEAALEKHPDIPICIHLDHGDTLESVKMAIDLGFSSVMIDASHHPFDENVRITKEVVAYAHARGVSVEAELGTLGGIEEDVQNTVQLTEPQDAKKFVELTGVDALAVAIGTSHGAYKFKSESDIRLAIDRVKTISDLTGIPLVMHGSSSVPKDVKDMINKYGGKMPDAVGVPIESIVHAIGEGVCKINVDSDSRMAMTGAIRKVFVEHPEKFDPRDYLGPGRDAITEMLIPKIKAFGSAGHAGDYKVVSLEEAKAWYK
#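 40 nM FBPA preincubated 10 min at RT with compound (up to 57.5 uM final), then substrate plus GAPDH/TPI/NAD/arsenate coupling and diaphorase/resazurin added. Fluorescence read after 20 min at RT, 525/598 nm.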
# Pf growth 96h – P. falciparum growth inhibition at 96 hour, primary screen for plastid delayed-death inhibitors; actives 6.9% (n = 320,000); P. falciparum luciferase reporter growth, 96 h; Potency, µM (highest dose often 28.7 µM), inactives show at the highest dose activity change, negative = inhibition, actives largely listed as inhibitors; also: potency is read from the fitted curve at half-maximal effect
#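 P. falciparum expressing integrated firefly luciferase grown in erythrocytes (2% hematocrit, 0.05% parasitemia final) with compounds for 96 hours at 37 C, 5% CO2. Growth inhibition read as loss of luminescence after adding luciferase detection reagent.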
# HCMV inh – human cytomegalovirus inhibition | activity change, negative = inhibition, % at 57.5 µM | HFF cells, HCMV-luciferase reporter, 72 h; stronger effect = lower value | AID 1259415 | actives 4.5% (n = 410,000); in the data active = activity change below about -60%; inconclusive = no clear call, values can overlap the other calls; inactive = above about -39%
#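 Two compound doses tested in HFFs infected with HCMV-luciferase, MOI 1 PFU/cell, 72 h at 37C. Lysate luminescence read with OneGlo; data normalized against buffer-only and 10uM Salinomycin inhibitor controls.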
# Pf growth 48h – P. falciparum growth inhibition at 48 hours (one generation); Potency, µM (titrated, usually from 28.7 µM), for the others: top-dose activity change, negative = inhibition, hits mostly inhibitors; P. falciparum luciferase growth in erythrocytes, 48 h; AID 504832; actives 5.9% (n = 310,000); also: potency is read from the fitted curve at half-maximal effect
#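 Cell-based growth assay: transgenic P. falciparum expressing firefly luciferase, cultured in red cells within RPMI 1640 containing 0.5% w/v Albumax, 24 mM bicarbonate and gentamycin. A drop in luciferase activity indicates inhibition.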
# Sm TGR inh – S. mansoni TGR enzyme inhibition | purified TGR, DTNB reduction, TNB absorbance 405 nm | actives 3% (n = 360,000) | Potency, µM (top dose mostly 114 µM), for inactives: at the highest dose activity change, negative = inhibition, usual class: inhibitors; also: potency is read from the fitted curve at half-maximal effect; nearly all actives have a fitted effect of over 60% in size
#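 First, TGR (20 nM dispensed) and NADPH were mixed with compound. Second, a 15 min room-temperature incubation followed. Third, further NADPH and then DTNB were added to start the reaction. Finally, TNB absorbance was monitored kinetically.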
# * = called active by the depositor; ? = inconclusive; . = no result given; [ ] = remark or other dose. Only some compounds are listed: those with a hit (about 14% of all), similar ones and a draw of the others. Unless noted, calls follow the shape of the dose curve; as a rule, active = well fitted curve in the direction sought with a large enough effect; inconclusive = small, poorly fitted or top-dose-only effect, or another doubt; inactive = no such curve, though single readings can be large; an effect the other way counts as inactive or inconclusive. % is scaled to controls: 0 for no effect and ±100 for the full control effect.
SMILES,Giardia FBPA inh,Pf growth 96h,HCMV inh,Pf growth 48h,Sm TGR inh
COc1cc(CNc2ncnc3c2ncn3[C@H]2CN(Cc3ccc(-c4ccccc4)cc3)C[C@@H](CO)O2)cc(OC)c1OC,.,.,-65.9*,.,.
Cc1ccc(COc2ccc3oc(-c4ccccc4)c(C(=O)O)c3c2)cc1,.,.,2.1,.,-3.3%
COCCNc1nc(NCc2ccc(NC(C)=O)cc2)c2sc(-c3ccccc3)cc2n1,.,.,-97.8*,.,.
COc1ccc(OC)c(CN2C(=O)CSCC2(C)C(=O)NC(C)C)c1 (centres undefined),.,.,-2.7,.,.
N#Cc1nc(COc2ccccc2)oc1NCCCn1ccnc1,0.6%,?,6.4,?,-3.3%
O=C(Nc1ccccc1)N(Cc1ccccc1)CC(O)C(F)(F)F (centres undefined),5.4%,1.5%,6.8,-1.0%,-22.0%
CCOc1ccc(CCN2C(=S)N([C@@H](Cc3ccc(O)cc3)CN3CCC[C@@H]3CN3C(=S)NC[C@@H]3CC(C)C)C[C@@H]2Cc2ccc(O)cc2)cc1,.,.,-63.4*,.,.
OC[C@@H]1CN(CCc2ccccc2)C[C@H](n2cnc3c(NCc4ccc(F)cc4)ncnc32)O1,.,.,-65.6*,.,.
CCOc1ccc(-n2c(/C=C/c3cccc(F)c3)nc3cc(OC)c(OC)cc3c2=O)cc1,.,.,-38.7,.,5.2%
Cc1onc(-c2ccccc2Cl)c1C(=O)NC(=S)NCC(=O)c1ccccc1,-4.7%,-14.9%,-37.8,53.0%,.
O=C(NC1CCCC1)c1cccc(NC(=O)c2ccco2)c1,-2.4%,-27.1%,-106.6*,.,7.7%
O=C(O)C1CCC(=O)N1Cc1ccccc1Cl (centres undefined),2.3%,10.4µM*,7.8,1.5%,-9.8%
COc1cc2nc(N3CCN(C(=O)OCc4ccccc4)C(C(=O)NC(C)(C)C)C3)nc(N)c2cc1OC (centres undefined),-2.2%,.,.,.,.
COc1ccc2[nH]c(=O)c(CN(CC3CCCO3)C(=S)Nc3cccc(C)c3)cc2c1 (centres undefined),?,24.9%,-28.2,?,3.2%
O=C(NC1CCCCC1)C(c1ccncc1)N(Cc1ccc(F)cc1)C(=O)c1ccccn1 (centres undefined),7.1%,-14.6%,-0.5,-15.5%,-35.6%
Oc1ccc(-c2nc3ccc4ccccc4c3c3c2CCC3)cc1O,-28.0%,6.3%,16.7,14.7µM*,-8.0%
COc1ccc(-c2nc(NC(=O)C3CCN(c4nc5ccccc5o4)CC3)sc2C)cc1,-5.1%,.,-23.4,8.28µM*,0.1%
C[C@@H]1CN([C@@H](C)CO)S(=O)(=O)c2ccc(Br)cc2O[C@H]1CN(C)Cc1ccc(-c2ccccc2)cc1,.,.,-21.5,.,.
COC(=O)Cn1c(=NC(=O)c2ccc(Cl)s2)sc2cc(C)ccc21,-0.4%,3.5%,22.9,85.9%,-7.9%
COc1ccccc1CCNC(=O)C(C)Sc1nc(-c2ccccc2)cc(C(F)(F)F)n1 (centres undefined),.,.,-22.9,.,-9.4%
S=c1[nH]nc(-c2cccs2)n1/N=C/c1c(Cl)cccc1Cl,-1.6%,0.6%,-15.9,-1.3%,-1.7%
CC1=C(/C=C/C(C)=C/C=C/C(C)=C/C=C/C=C(C)/C=C/C=C(C)/C=C/C2=C(C)C(=O)C(O)CC2(C)C)C(C)(C)CC(O)C1=O (centres undefined),1.1%,.,.,.,.
NS(=O)(=O)c1cccc(NC(=O)C2CC(=O)N(Cc3ccco3)C2)c1 (centres undefined),8.3%,19.0%,36.5,12.4%,50.1µM*
CCN(CC)S(=O)(=O)c1ccc(N2CCOCC2)c(NC(=O)c2ccc(N3CCCC3=O)cc2)c1,.,14.7µM*,-29.8,7.38µM*,-3.2%
CCC(C)Sc1cccc(-c2nc3cc(C)ccn3c2NCc2ccccc2)c1 (centres undefined),.,?,-23.4,?,3.5%
SMILES,Giardia FBPA inh,Pf growth 96h,HCMV inh,Pf growth 48h,Sm TGR inh
COc1ccc(C(=O)O)cc1NC(=S)NC(=O)c1ccc(-c2ccc(Cl)cc2)o1,4.3%,?,-38.9,1.8%,28.2µM*
O=C(N/C=C/c1ccco1)OCc1ccccc1,-4.1%,45.5%,-12.1,84.7%,44.7µM*
COc1ccc(OCC(O)CN2CC(C)OC(C)C2)cc1 (centres undefined),-3.7%,133.9%,-11.8,-29.5%,6.7%
COc1cc(CNC(=O)c2sc3ncccc3c2-n2cccc2)cc(OC)c1OC,.,.,-18.0,.,0.6%
COC(=O)c1sc(NC(=O)c2cc(C)on2)nc1C,4.6%,85.6%,.,59.9%,-7.9%
CCc1cc(C(=O)c2ccc(OC)cc2)c(NC(=O)CN2CCCC2)s1,-18.7%,?,7.5,?,?
O=C1NC2=C(C(=O)CCC2)C(c2ccccc2Cl)N1 (centres undefined),4.5%,2.94µM*,47.1,-19.8%[0.00184 µM],-8.3%
Cc1ccc2[nH]cc(C(=O)CCl)c2c1,1.1%,-23.8%,-91.1*,?,?
COC(=O)c1c(NC(=O)c2c(C)noc2C)sc2c1CCCCCC2,0.5%,0.0%,.,7.2%,3.2%
Cc1cc(Nc2ccc(Cl)cc2C)nc(-n2nc(C)cc2C)n1,.,.,?,.,-1.2%
O=C1CC[C@@H](CN(Cc2ccccc2)Cc2cn[nH]c2-c2cc3ccccc3o2)N1,-18.9%,14.7µM*,6.5,?,-1.9%
CC(/C=C/c1ccco1)=N/NC(=O)Cc1cccs1,-1.0%,11.9%,-20.8,19.6%,25.1µM*
c1coc(CN2CCN(C(c3cccs3)c3nnnn3C3CCCC3)CC2)c1 (centres undefined),.,32.0%,?,7.8%,-4.8%
O=C1NC[C@@H](CCCCN2C[C@H](Cc3ccc(O)cc3)N(CC3CCCCC3)C(=O)C2=O)N(CC2CCCCC2)C1=O,.,.,-14.8,.,.
O=C1C(=O)c2cccc3cccc1c23,?,6.57µM*,?,10.4µM*,-0.6%
CCCN1CCN(CCCNC(=O)c2cc3c(=O)n(CC)c4ccccc4c3s2)CC1,.,.,?,.,-14.7%
CC(C)c1ccc(Nc2cc3[nH]c(-c4cccc(F)c4)cc3cn2)cc1,.,.,-4.8,.,.
CC(C)C[C@H]1CN(CCCC[C@@H]2CNC(=O)C(=O)N2CC2CCCCC2)C(=O)C(=O)N1CC1CCCCC1,.,.,-9.6,.,.
c1ccc(CN(Cc2cccs2)C(c2cccs2)c2nnnn2C2CCCC2)cc1 (centres undefined),0.3%,.,-32.2,13.1µM*,-0.1%
OCCCN1CCN(CCCOc2ccccc2-c2ccccc2)CC1,-23.8%,10.4µM*,-35.2,?,-0.4%
COc1cc(C(=O)N2CCN(S(=O)(=O)c3ccc(C)cc3)CC2)ccc1OCc1c(C)noc1C,-0.8%,.,-14.2,4.15µM*,-6.8%
